TGFb SMAD3 inh: blocks TGF-b signaling; HepG2 CAGA-GFP TGF-b/SMAD3 reporter, GFP fluorescence, 18 h; TGF-beta stimulated, 500 pg/mL final; 1.2% of 410,000 active; Potency, µM (titrated, usually from 46.1 µM), for inactives: at the top dose activity, negative = inhibition, usual class: inhibitors; also: % is scaled to controls: 0 for no effect and ±100 for the full control effect; nearly all actives have a fitted effect of over 65% in size
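Read-out: total well GFP (ex488/em500-530) summed from mean per-cell fluorescence. Cells: HEPG2 CAGA-GFP, 1% FBS DMEM, 18 h at 37 degrees C with 500 pg/mL final TGF-beta. Unstimulated wells served as the full-inhibition control; stimulated DMSO wells = 0%.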
HepG2 viability: counter-screen for TGF-b inhibitors: cytotoxicity in HepG2 cells; HepG2 CAGA-GFP viability, ATP luminescence, 18 h; Potency, µM (series often up to 46.1 µM), for the others: at the top dose activity change, negative = cytotoxicity, hits mostly cytotoxic; 0.76% of 410,000 active; AID 588856
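CellTiter-Glo luminescence gave cytotoxicity after 18 hours at 37 degrees C. The cells were HepG2 CAGA-GFP in 1% FBS DMEM, stimulated with 500 pg/mL TGF-beta after compound addition. %Activity was normalised to no-cell wells (complete cell-killing) and DMSO (no toxicity), and curves were fitted and classified.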
ATXN2 expr inh: reduces ATXN2 reporter expression in HEK-293 cells; HEK-293 ATXN2-luciferase reporter, luminescence, 24 h; Potency, µM (series often up to 57 µM), inactives show at the highest dose activity change, negative = inhibition, hits mostly inhibitors; 0.72% of 360,000 active; AID 1745845; also: % is scaled to controls: 0 for no effect and ±100 for the full control effect; nearly all actives have a fitted effect of over 55% in size
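ATXN2-luciferase reporter cells (luciferase flanked by upstream and downstream ATXN2 gene portions) were treated 24 h at 37 °C with compounds at up to 57 uM. SteadyGlo luminescence gave expression; GF-AFC fluorescence gave viability.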
ATXN viability: reduces viability in counter-screen for ATXN expression inhibitors; S2 cells (HEK-293 line with an ATXN2-luciferase reporter) viability, CellTiter-Fluor protease fluorescence, 24 h; Potency, µM (titrated, usually from 56.7 µM), actives largely listed as cytotoxic; 0.49% of 400,000 active; also: nearly all actives have a fitted effect of over 40% in size
* marks the source's active call; other numbers are inactive results; i = inactive; ? = inconclusive; . = no result given; [ ] = remark or other dose. Hits are enriched below; roughly 2.3% of the tested compounds scored in any of these assays. Calls follow the shape of the dose curve; as a rule, active = well fitted curve in the direction sought with a large enough effect; inconclusive = small, poorly fitted or top-dose-only effect, or another doubt; inactive = no such curve, though single readings can be large; an effect the other way counts as inactive or inconclusive. Potency is read from the fitted curve at half-maximal effect.

SMILES	TGFb SMAD3 inh	HepG2 viability	ATXN2 expr inh	ATXN viability
COc1ccc(CN2CCOc3ccc(C(O)c4cccnc4)cc3C2)c(OC)c1OC (centres undefined)	.	.	.	i
CCc1ccc(OCC(O)CN2CCN(c3ccccc3)CC2)cc1 (centres undefined)	-15%	-4%	-5%	i
COc1ccc(C(=O)Oc2c(CN3CCOCC3)cc(Cl)c3cccnc23)cc1	10µM*	7.9µM*	?	?
CN(C)c1ccc(/C=C2\c3ccccc3-c3ccc(N(C)C)cc32)cc1	6%	4%	.	.
O=C1NC[C@H](Cc2ccccc2)N(C[C@@H]2CCCN2C[C@H](Cc2ccc(O)cc2)N2C[C@H](Cc3ccccc3)N(CC3CCCCCC3)C(=O)C2=O)C1=O	.	.	-28%	?
Cc1cccc(Sc2ccc([N+](=O)[O-])cc2[N+](=O)[O-])n1	-21%	-14%	.	i
Cc1ccc(S(=O)(=O)Nc2cc(Br)cc3cccnc23)cc1	?	-26%	.	.
COc1ccc(NC2=C(c3ccccc3)C(=O)c3ccccc32)cc1Cl	-9%	-38%	-8%	i
O=C(CN1CCN(S(=O)(=O)c2ccc(Br)cc2)CC1)Nc1ccccc1F	-8%	14µM*	-13%	i
Fc1ccc(CNC(=S)Nc2cccc(C(F)(F)F)c2)cc1	?	-30%	-21%	i
COc1ccc(CN(C(=O)/C=C/C(=O)c2ccc(OC)cc2O)C(C(=O)NC2CCCCC2)c2ccncc2)cc1 (centres undefined)	?	5%	-4%	?
C#C[C@]1(O)CC[C@@H]2[C@@H]3CCc4cc(O)ccc4[C@H]3CC[C@@]21C	.	.	-16%	.
CC(=O)OCC(=O)Nc1ccc(Br)c(C)c1	16µM*	-42%	-2%	i
CCOC(=O)C1CCCC(NS(=O)(=O)c2ccc(NC(C)=O)cc2)C1 (centres undefined)	11µM*	-13%	4%	i
COC(=O)C(CC(=O)c1ccc(Br)cc1)n1ccnc1 (centres undefined)	4.5µM*	7.9µM*	.	.
CCOC(=O)c1cc2c(=O)n3ccccc3nc2n(CCOC)c1=NC(=O)C(C)(C)C	1%	7.9µM*	-3%	.
Cc1cc(NC(=O)CSc2nc3c(sc4ccccc43)c(=O)n2CCc2ccccc2)n[nH]1	-14%	9%	-22%	i
COc1cccc(/C=N/NC(=O)CSCC(=O)Nc2ccccc2)c1O	8%	-17%	28µM*	i
CCOC(=O)c1c(C)sc2c1N(C(=O)CCl)c1cc(Cl)ccc1S2	?	-90%	?	18µM*
COc1ccc(-c2noc(CSc3nnc(Cc4ccccc4)n3-c3ccc(F)cc3)n2)cc1	16µM*	-36%	?	.
COc1ccc2c(c1)CCc1cnc(-n3ncc(C(=O)N(C)CC4CCCN(C)C4)c3C)nc1-2 (centres undefined)	.	.	.	i
O=C(N/N=C/c1ccccn1)c1cc([N+](=O)[O-])cc([N+](=O)[O-])c1	4.5µM*	-52%	.	?
Cc1ccc2[nH]c(C)c(/C=N/Nc3nc4ccccc4s3)c2c1	11µM*	-41%	-20%	i
CC(C)(C)OC(=O)NCc1ccc(CNC(=O)c2nc[nH]c2C(=O)N2CCN(C(=O)OC(C)(C)C)CC2)cc1	?	-3%	?	18µM*
CCCCCc1ccc(OCCCC[n+]2ccc(C)cc2)c(CCCCC)c1	11µM*	-97%	-32%[11.3 µM]	?
SMILES	TGFb SMAD3 inh	HepG2 viability	ATXN2 expr inh	ATXN viability
O=C(Nc1nnc(C2CC2)o1)c1ccc(S(=O)(=O)N2CCCc3ccccc32)cc1	?	-6%	16µM*	?
COc1ccc(C(NC(C)=O)c2ccc3cccnc3c2O)cc1OC (centres undefined)	0%	15%	.	.
Cc1cc(Nc2cccc(C(F)(F)F)c2)nc2ccc(NC(=O)c3cccc(Cl)c3)cc12	?	13µM*	?	i
CC(C)C(=O)NNS(=O)(=O)c1ccccc1[N+](=O)[O-]	-3%	16µM*	-2%	i
O=C(CN1CCOCC1)NN=Cc1ccc([N+](=O)[O-])o1	?	-46%	-32%	i
COc1cc(/C=C2\SC(=S)N(CCC(=O)NC3CCCC3)C2=O)cc(OC)c1OC	18%	3%	7%	i
O=C(N/N=C\c1c(O)ccc2ccccc12)c1ccc(S(=O)(=O)N2CCCCC2)cc1	0%	19%	0.53µM*	.
COCCCNC(=O)C[C@H]1C[C@H](C(=O)N2CCOCC2)[C@@]2(C)c3[nH]c4cc(-c5ccco5)ccc4c3CCN2C1=O	-21%	1%	6%	i
Cc1cnc(C)c(-c2cc(F)cc3c2OC(CNC(=O)Cc2c(C)noc2C)C3)n1 (centres undefined)	.	.	.	i
Cc1ccc(C)c(S(=O)(=O)N2CCC(c3nc4c(nnn4Cc4ccc(F)cc4)c(=O)[nH]3)CC2)c1	?	2%	8%	i
Nc1ccc2nc(-c3ccc(Cl)cc3)[nH]c2c1	?	13µM*	?	.
O=C(/C=C/c1ccccc1F)c1cccc([N+](=O)[O-])c1	?	14µM*	.	?
COc1cccc(/C=N/Nc2nc3ccccc3[nH]2)c1O	3.2µM*	-76%	.	?
CN1CCN(c2ncc(-c3cc(Cl)cc(Cl)c3Cl)c(N)n2)CC1	.	.	5%	.
Cc1csc(-c2nnc(Nc3ccc(Oc4ncccc4-c4ccnc(N)n4)cc3)c3ccccc23)c1	.	.	12µM*	.
C/C(=N\Nc1nc(C)c(C)s1)c1ccc([N+](=O)[O-])cc1	9%	-18%	30µM*	.
O=C(COC(=O)c1ccc2c(c1[N+](=O)[O-])C(=O)c1ccccc1C2=O)NC1CC1	18µM*	-43%	-16%	28µM*
COc1cccc2c1C(=O)c1c(O)c3c(c(O)c1C2=O)CC(O)(C(=O)CO)CC3OC1CC(N(C)C)C(O)C(C)O1 (centres undefined)	0.79µM*	2%	?	.
COc1cc(=O)n2c(c1C(=O)NC(C)c1ccco1)CCN(C(=O)c1ccnc(Cl)c1)CC2 (centres undefined)	.	.	.	i
O=C(C[n+]1cc(-c2ccc(F)cc2)n2c1CCC2)Nc1nc(-c2ccccc2)cs1	10%	5%	26%	i
Cc1ccnc2ccc(Br)cc12	-1%	4%	.	.
CC(C)[C@H]1COCCS(=O)(=O)N1Cc1cccc([N+](=O)[O-])c1	-6%	-37%	.	.
O=S(=O)(Nc1nc(-c2sccc2Cl)cs1)c1cc(Cl)ccc1Cl	11µM*	-92%	-13%	?
COc1ccc(S(=O)(=O)Nc2ccc3oc4c(c3c2)CCCC4)cc1	13µM*	-102%	?	?
COc1cccc(/C=C2/SC(=S)N(CCCC(=O)Nc3ccc(O)cc3)C2=O)c1	?	-72%	16µM*	?
COc1cccc(CNC(=O)c2c(OC)cc(=O)n3c2CCN(C(=O)c2ccc(C)cc2C)CC3)c1	.	.	.	i
COc1ccc(OC(=O)N(CC(=O)O)Cc2ccc(OCCc3nc(-c4ccccc4)oc3C)cc2)cc1	.	.	0%	i
O=C(Nc1ccc(NC(=O)c2ccco2)cc1)c1ccco1	0%	-16%	26%	i
